PubChem BioAssay
Activity calls are given as the source filed them.

Tests used:
[1] = system: PRMT1 (protein arginine N-methyltransferase 1); assay: PRMT1 binders on small-molecule microarrays, primary screen, biochemical, small-molecule microarray, 635 nm fluorescence (AID 1088); details: small-molecule microarray binding, higher = more signal;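 also: binding of Prmt1 protein to compounds spotted on small-molecule microarray slides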
[2] = yeast growth modulation, basal conditions, primary screen, YJM789 clinical isolate, OD600, 24 h (AID 1089);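 also: growth of clinical yeast isolate S. cerevisiae YJM 789 seeded 1000 cells per well; test concentration not given here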; details: S. cerevisiae YJM789 growth, higher = more signal, called active from +8 up or from −8 down
[3] = fission yeast growth modulation, primary screen, strain 972, OD600, 24 h, no modulator (AID 1090);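 also: basal condition with compound alone and no growth modifier present; test concentration not given here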; details: S. pombe 972 growth, higher = more signal, called active from +8 up or from −8 down
[4] = S. cerevisiae growth modulation with rapamycin, primary screen, strain BY4716, OD600, 96 h (AID 1091); details: higher = more signal, called active from +8 up or from −8 down; also: test concentration not given here
[5] = biological target: Torsin-1A-interacting protein 2 (Homo sapiens) (UniProt Q8NFQ8); assay: LULL1 binders on small-molecule microarray, primary screen, cell lysate, human LULL1 lysate, 635/667 nm fluorescence (AID 1092); details: hLULL1 lysate binding, 635 nm fluorescence, higher = more signal;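 also: probe is lysate of COS7 cells overexpressing human LULL1; score merges per-feature 667 nm fluorescence with signal-to-noise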
Torsin-1A-interacting protein 2 (Homo sapiens), sequence (Q8NFQ8 whole entry, looked up): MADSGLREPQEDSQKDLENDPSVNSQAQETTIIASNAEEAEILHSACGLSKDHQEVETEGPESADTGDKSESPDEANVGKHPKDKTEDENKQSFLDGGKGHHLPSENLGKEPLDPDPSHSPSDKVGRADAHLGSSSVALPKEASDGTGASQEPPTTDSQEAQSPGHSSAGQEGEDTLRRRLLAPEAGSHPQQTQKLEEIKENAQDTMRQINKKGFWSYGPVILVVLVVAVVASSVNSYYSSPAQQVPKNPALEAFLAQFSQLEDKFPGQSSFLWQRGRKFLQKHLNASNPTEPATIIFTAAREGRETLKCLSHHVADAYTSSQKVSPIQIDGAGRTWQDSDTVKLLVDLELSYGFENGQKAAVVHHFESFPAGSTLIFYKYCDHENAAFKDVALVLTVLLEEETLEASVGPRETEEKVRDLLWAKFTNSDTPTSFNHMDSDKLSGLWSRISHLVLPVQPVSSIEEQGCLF

[6] = E. coli growth modulation, two-sided OD650, primary screen, E. coli filamentation project, strain DRC41, 24 h (AID 1093); details: OD650, 24 h, higher = more signal, called active from +8 up or from −8 down;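 also: MC1000 strain lacking acrAB efflux and sulA so SOS filamentation is blocked; test concentration not given here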
[7] = small-molecule microarray binders of probe aLefty2, primary screen, biochemical, biotinylated probe, 635/667 nm fluorescence (AID 1094); details: higher = more signal;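 also: score merges spot fluorescence near 667 nm with spot signal-to-noise ratio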
[8] = system: Noggin (protein binding on small-molecule microarray); assay: Noggin binders on small-molecule microarray, primary screen, biochemical, 635/667 nm fluorescence (AID 1095); details: 635 nm fluorescence, higher = more signal;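 also: score merges 667 nm feature fluorescence with signal to noise over triplicate slides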
[9] = biological target: Neurogenic locus notch homolog protein 3 (Homo sapiens) (UniProt Q9UM47); assay: NOTCH3 binders on small-molecule microarray, primary screen, biochemical, 635/667 nm fluorescence (AID 1096); details: NOTCH3 binding, 635 nm fluorescence, higher = more signal
Neurogenic locus notch homolog protein 3 (Homo sapiens), sequence (Q9UM47 whole entry, looked up): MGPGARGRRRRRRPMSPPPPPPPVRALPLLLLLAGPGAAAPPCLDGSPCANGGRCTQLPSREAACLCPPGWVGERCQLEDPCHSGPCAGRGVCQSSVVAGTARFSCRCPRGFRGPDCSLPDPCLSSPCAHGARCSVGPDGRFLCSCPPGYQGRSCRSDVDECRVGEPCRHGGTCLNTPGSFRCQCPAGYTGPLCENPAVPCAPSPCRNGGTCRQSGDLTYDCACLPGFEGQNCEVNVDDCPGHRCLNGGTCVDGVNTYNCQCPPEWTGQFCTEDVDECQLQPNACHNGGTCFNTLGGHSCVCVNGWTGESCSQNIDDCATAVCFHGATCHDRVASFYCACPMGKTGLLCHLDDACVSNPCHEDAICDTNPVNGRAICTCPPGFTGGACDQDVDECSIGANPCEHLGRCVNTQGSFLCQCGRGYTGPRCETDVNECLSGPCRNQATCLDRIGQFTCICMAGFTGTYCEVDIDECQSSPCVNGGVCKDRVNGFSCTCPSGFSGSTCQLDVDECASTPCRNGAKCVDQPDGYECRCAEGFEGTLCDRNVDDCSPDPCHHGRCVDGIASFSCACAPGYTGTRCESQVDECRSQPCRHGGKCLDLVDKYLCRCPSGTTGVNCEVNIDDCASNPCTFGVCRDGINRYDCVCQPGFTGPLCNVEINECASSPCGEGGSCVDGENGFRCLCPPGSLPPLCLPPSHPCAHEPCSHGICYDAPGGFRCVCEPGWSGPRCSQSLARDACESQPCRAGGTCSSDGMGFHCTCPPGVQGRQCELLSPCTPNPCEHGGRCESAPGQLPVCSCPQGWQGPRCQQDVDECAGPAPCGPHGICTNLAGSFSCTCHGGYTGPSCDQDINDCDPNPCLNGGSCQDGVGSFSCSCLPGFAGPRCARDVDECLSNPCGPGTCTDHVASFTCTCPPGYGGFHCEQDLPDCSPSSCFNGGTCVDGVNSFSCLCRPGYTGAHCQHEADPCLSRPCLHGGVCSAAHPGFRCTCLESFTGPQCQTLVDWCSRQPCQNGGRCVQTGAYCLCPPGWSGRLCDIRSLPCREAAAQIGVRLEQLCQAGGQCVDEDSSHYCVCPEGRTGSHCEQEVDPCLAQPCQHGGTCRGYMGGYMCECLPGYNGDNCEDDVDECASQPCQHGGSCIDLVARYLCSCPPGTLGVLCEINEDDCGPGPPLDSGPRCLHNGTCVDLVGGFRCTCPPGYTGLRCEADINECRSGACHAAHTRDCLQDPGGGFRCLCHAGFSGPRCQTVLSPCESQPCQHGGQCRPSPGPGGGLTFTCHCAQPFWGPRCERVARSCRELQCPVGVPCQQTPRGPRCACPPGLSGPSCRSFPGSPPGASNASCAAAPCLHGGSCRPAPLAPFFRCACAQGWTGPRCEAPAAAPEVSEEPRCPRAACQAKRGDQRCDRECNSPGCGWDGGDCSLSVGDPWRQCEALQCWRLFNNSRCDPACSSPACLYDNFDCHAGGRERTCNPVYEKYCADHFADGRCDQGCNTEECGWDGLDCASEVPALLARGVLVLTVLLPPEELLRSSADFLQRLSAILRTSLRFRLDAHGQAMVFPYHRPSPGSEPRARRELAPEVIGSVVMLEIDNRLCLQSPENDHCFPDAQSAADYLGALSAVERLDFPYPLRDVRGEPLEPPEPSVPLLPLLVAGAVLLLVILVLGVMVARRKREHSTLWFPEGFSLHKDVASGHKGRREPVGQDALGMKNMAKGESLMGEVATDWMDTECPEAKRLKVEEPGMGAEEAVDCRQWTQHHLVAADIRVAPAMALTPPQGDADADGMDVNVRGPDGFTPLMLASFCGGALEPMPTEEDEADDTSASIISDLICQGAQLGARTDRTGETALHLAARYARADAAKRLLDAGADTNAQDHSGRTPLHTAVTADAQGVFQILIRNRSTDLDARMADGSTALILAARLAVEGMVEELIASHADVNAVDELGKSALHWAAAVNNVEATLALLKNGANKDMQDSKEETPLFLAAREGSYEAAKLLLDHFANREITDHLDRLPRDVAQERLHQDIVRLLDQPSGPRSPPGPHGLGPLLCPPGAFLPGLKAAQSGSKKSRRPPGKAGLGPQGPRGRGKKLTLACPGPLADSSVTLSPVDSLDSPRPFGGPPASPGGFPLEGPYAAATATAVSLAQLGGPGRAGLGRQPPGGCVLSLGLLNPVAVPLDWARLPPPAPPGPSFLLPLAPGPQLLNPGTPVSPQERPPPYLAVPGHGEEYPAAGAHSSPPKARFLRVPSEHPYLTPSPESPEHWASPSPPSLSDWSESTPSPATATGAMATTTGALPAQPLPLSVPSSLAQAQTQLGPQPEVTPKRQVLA

[10] = small-molecule microarray binders of probe aEGFR, primary screen, biochemical, biotinylated probe, 635/667 nm fluorescence (AID 1097); details: higher = more signal;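 also: probe is a biotinylated anti-EGFR antibody binding compounds printed on slides; score combines fluorescence near 667 nm and signal to noise of each spot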
[11] = system: Plasmodium falciparum Sir2 (PF13_0152, Sir2A); assay: pfSir2 binders on small-molecule microarrays, primary screen, biochemical, small-molecule microarray, 635 nm fluorescence (AID 1098); details: small-molecule microarray binding, fluorescence 635 nm; higher = more signal;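 also: score merges spot fluorescence intensity with its signal-to-noise ratio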
[12] = small-molecule microarray binders of probe aDKK1, primary screen, biochemical, biotinylated probe, 635/667 nm fluorescence (AID 1099); details: higher = more signal;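 also: score merges 667nm spot fluorescence with signal to noise across triplicate slides; reference of the scale not given here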
[13] = small-molecule microarray binders of probe aCHRDL2, primary screen, biochemical, biotinylated probe, 635/667 nm fluorescence (AID 1100); details: higher = more signal
[14] = splicing luciferase reporter signal modulators, primary screen, spliceosome inhibition project, cell-based, HEK293, splice +/- reporter (AID 1101); details: luminescence, 24 h, higher = more signal, called active from +8 up or from −8 down;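 also: HEK293 cells carrying a splicing-competent luciferase reporter gene; test concentration not given here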
[15] = biological target: Fibroblast growth factor 10 (Homo sapiens) (UniProt O15520); assay: FGF10 binders on small-molecule microarrays, primary screen, biochemical, small-molecule microarray, 635 nm fluorescence (AID 1102); details: FGF10 binding, fluorescence 635 nm, higher = more signal
Fibroblast growth factor 10 (Homo sapiens), sequence (O15520 whole entry, looked up): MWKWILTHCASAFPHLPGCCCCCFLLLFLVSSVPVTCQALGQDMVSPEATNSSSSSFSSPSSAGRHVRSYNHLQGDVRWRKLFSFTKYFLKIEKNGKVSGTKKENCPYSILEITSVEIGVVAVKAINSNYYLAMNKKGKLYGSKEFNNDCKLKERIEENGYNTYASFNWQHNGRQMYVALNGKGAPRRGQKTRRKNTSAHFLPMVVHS

[16] = system: glycogen synthase kinase-3 (GSK3A per assay name; protocol says GSK3B); assay: GSK3 binders on small-molecule microarrays, primary screen, biochemical, small-molecule microarray, 635 nm fluorescence, GSK3A (AID 1103); details: small-molecule microarray binding, fluorescence 635 nm; higher = more signal; also: the record names both GSK3A and GSK3B
[17] = biological target: Epidermal growth factor receptor (Homo sapiens) (UniProt P00533); assay: EGFR binders on small-molecule microarrays, primary screen, biochemical, small-molecule microarray, 635 nm fluorescence (AID 1104); details: EGFR binding, higher = more signal;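 also: score merges 667 nm emission intensity with spot signal to noise over triplicate slides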
Epidermal growth factor receptor (Homo sapiens), sequence (P00533 whole entry, looked up): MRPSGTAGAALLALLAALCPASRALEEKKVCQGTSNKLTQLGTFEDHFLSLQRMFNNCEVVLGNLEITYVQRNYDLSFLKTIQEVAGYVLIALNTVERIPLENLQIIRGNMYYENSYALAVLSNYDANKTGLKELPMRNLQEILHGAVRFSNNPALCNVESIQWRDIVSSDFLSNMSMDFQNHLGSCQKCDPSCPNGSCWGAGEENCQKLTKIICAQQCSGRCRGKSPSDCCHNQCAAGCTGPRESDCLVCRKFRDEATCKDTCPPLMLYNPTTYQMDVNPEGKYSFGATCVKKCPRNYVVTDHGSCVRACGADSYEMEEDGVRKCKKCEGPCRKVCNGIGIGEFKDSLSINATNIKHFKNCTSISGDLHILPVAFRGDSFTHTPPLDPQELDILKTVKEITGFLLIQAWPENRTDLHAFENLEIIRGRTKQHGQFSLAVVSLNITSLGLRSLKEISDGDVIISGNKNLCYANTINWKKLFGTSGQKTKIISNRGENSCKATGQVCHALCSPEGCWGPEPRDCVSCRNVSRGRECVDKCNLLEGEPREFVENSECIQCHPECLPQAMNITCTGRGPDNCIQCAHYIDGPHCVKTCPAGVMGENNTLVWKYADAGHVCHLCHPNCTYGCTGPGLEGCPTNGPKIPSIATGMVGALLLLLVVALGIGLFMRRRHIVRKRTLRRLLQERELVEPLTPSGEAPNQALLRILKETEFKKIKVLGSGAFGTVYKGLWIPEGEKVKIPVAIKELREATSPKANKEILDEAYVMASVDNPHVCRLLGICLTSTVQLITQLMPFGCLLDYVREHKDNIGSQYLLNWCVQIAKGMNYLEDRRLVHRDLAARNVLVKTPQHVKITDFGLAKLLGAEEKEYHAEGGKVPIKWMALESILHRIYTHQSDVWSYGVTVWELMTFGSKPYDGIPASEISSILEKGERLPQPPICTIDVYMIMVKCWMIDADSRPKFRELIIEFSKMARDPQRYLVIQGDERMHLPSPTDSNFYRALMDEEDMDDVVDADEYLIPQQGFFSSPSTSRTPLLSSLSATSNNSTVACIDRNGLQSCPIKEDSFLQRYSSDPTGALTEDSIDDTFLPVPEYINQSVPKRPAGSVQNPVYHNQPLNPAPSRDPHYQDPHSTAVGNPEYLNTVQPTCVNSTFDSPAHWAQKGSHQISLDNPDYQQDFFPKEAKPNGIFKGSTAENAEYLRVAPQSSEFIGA

[18] = biological target: Follistatin-related protein 3 (Homo sapiens) (UniProt O95633); assay: FSTL3 binders on small-molecule microarrays, primary screen, biochemical, small-molecule microarray, 635 nm fluorescence (AID 1105); details: FSTL3 binding, higher = more signal;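 also: score merges emission near 667 nm and signal to noise per printed spot across three slides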
Follistatin-related protein 3 (Homo sapiens), sequence (O95633 whole entry, looked up): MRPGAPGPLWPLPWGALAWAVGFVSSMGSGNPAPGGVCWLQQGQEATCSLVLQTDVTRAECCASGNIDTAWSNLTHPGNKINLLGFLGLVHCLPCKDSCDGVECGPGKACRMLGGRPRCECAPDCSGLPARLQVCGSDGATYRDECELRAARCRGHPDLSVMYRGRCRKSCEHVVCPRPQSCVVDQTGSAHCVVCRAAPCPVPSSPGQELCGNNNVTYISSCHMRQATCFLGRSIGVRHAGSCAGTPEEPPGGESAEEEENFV

[19] = biological target: Dickkopf-related protein 1 (Homo sapiens) (UniProt O94907); assay: DKK1 binders on small-molecule microarrays, primary screen, biochemical, small-molecule microarray, 635 nm fluorescence scan (AID 1106); details: DKK1 binding, higher = more signal;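 also: score merges emission near 667 nm with signal to noise over three replicate slides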
Dickkopf-related protein 1 (Homo sapiens), sequence (O94907 whole entry, looked up): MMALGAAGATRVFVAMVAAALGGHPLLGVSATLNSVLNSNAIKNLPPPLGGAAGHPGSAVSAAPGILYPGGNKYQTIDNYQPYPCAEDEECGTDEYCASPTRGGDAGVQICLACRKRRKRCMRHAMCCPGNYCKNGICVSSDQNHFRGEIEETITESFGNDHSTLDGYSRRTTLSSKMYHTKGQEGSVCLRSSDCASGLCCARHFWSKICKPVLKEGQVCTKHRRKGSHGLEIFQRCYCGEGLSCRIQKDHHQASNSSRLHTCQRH

[20] = system: Inhibin beta A chain (activin A); assay: INHBA (activin A) binders on microarrays, primary screen, biochemical, small-molecule microarray, 635 nm fluorescence scan (AID 1107); details: small-molecule microarray binding, higher = more signal;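 also: mouse activin A protein probed at 4.33 µg/mL on printed slides; score merges bound-protein fluorescence near 667 nm with spot signal-to-noise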

| SMILES | composite z-score [1] | z-score [2] | z-score [3] | z-score [4] | composite z-score [5] | z-score [6] | composite z-score [7] | composite z-score [8] | composite z-score [9] | composite z-score [10] | composite z-score [11] | composite z-score [12] | composite z-score [13] | z-score [14] | composite z-score [15] | composite z-score [16] | composite z-score [17] | composite z-score [18] | composite z-score [19] | composite z-score [20] |
| --- | --- | --- | --- | --- | --- | --- | --- | --- | --- | --- | --- | --- | --- | --- | --- | --- | --- | --- | --- | --- |
| COc1cc2c(cc1O)C(C)N(Cc1ccc([N+](=O)[O-])o1)CC2 (stereo not given) | 1.56 | -0.337 (inactive) | -3.24 (inactive) | -1.57 (inactive) | 1.74 | -0.741 (inactive) | 0.136 | 0.142 | 1.07 | 0.174 | 1.38 | 0.749 | 0.879 | 0.286 (inactive) | 0.675 | 0.899 | -0.459 | 0.574 | -0.0673 | 1.31 |
| COc1ccccc1CN1C(=O)c2ccccc2[C@@]2(Cc3ccccc3N(CC(F)(F)F)C2=O)[C@@H]1c1ccc(CO)cc1 | 0.955 | 0.17 (inactive) | 0.181 (inactive) | -1.7 (inactive) | 0.104 | 1.07 (inactive) | -0.332 | 1.18 | 0.538 | -0.322 | 0.144 | -0.435 | -0.167 | 1.49 (inactive) | 0.507 | 0.524 | 0.414 | 0.614 | 0.564 | 1.03 |
| CCOC(=O)C1=CC[C@@H](c2ccccc2C(F)(F)F)N(S(=O)(=O)c2ccc(C)cc2)[C@H]1c1ccc(C#N)cc1 | 0.884 | -0.242 (inactive) | 1.2 (inactive) | 3.51 (inactive) | 2.56 | -0.156 (inactive) | -0.0099 | 0.292 | 1.03 | -0.0061 | 0.668 | 0.648 | 0.276 | -0.476 (inactive) | 0.719 | 1.2 | 0.593 | 0.772 | 0.35 | 0.307 |
| CC(=O)c1ccc(C(O)C2C=CC3C(=O)N(c4ccccc4)C(=O)C3N2Nc2ccc(C#N)cc2)cc1 (stereo not given) | 0.155 | -0.623 (inactive) | 1.04 (inactive) | 2.05 (inactive) | 3.76 | -0.963 (inactive) | -0.103 | -0.442 | 0.352 | 0.0753 | 0.45 | 0.204 | 0.764 | 0.744 (inactive) | -0.0433 | 0.582 | 0.262 | 0.133 | -0.594 | 0.443 |
| COc1cc2c(cc1OC)CN(C(=O)[C@@H]1[C@H]3C(=O)O[C@H](c4ccccc4)[C@H](c4ccccc4)N3[C@H](c3ccc(OCCO)cc3)[C@@]13C(=O)Nc1ccc(C#CC4(O)CCCCCC4)cc13)CC2 | 1.54 | 0.972 (inactive) | 0.888 (inactive) | 5.25 (inactive) | 3.19 | 2.32 (inactive) | -0.438 | 1.47 | 1.08 | -0.244 | 1.21 | 0.7 | -0.386 | -1.38 (inactive) | 1.47 | 1.3 | 0.741 | 1.11 | 0.698 | 0.282 |
| O=C1O[C@H](c2ccccc2)[C@H](c2ccccc2)N2[C@H]1[C@@H](C(=O)Nc1nc3ccccc3s1)[C@]1(C(=O)Nc3ccc(C#CC4(O)CCCCCC4)cc31)[C@H]2c1ccccc1OCCO | 1.54 | 1.87 (inactive) | 1.91 (inactive) | 3.32 (inactive) | 3.08 | 0.149 (inactive) | -0.118 | 0.971 | 1.06 | -0.0564 | 1.55 | -0.074 | -0.353 | -0.215 (inactive) | 1.35 | 1.33 | 0.49 | 1.32 | 0.452 | -0.0311 |
| O=C1O[C@H](c2ccccc2)[C@H](c2ccccc2)N2[C@H]1[C@@H](C(=O)O)[C@]1(C(=O)Nc3ccc(C#CC4=CCCCC4)cc31)[C@H]2c1ccc(O)cc1 | 1.54 | -0.206 (inactive) | -0.113 (inactive) | -0.776 (inactive) | 2.65 | -0.911 (inactive) | 0.0169 | 0.653 | 0.966 | -0.0353 | 1.37 | -0.0007 | 0.0645 | -0.824 (inactive) | 1.06 | 0.908 | 0.23 | 0.844 | 1.11 | 0.855 |
| COc1ccc([Si](C)(C)[C@H]2[C@H](CCn3cc([C@H](O)c4ccccc4)nn3)O[C@@]3(C(=O)N(Cc4ccc(N5C(=O)c6cccc7cccc5c67)cc4)c4ccccc43)[C@@H]2C)cc1 | 0.643 | 0.642 (inactive) | 1.17 (inactive) | 2.55 (inactive) | 0.277 | 0.021 (inactive) | -0.0674 | -0.162 | -0.0817 | -0.285 | 0.93 | 0.0396 | 0.538 | -0.64 (inactive) | 0.324 | -0.509 | -0.775 | -0.617 | -0.858 | -1.13 |
| COc1ccc([Si](C)(C)[C@@H]2[C@@H](CCn3cc([C@H](O)c4ccccc4)nn3)O[C@]3(C(=O)N(Cc4ccc(N5CCC5=O)cc4)c4ccccc43)[C@H]2C)cc1 | 0.0655 | 0.297 (inactive) | 0.375 (inactive) | 3.51 (inactive) | 0.309 | 0.705 (inactive) | -0.177 | 1.13 | -0.231 | -0.313 | 0.453 | -0.213 | -0.0321 | -0.619 (inactive) | 0.137 | -0.364 | -0.167 | -0.0461 | 0.135 | 0.632 |
| COC(=O)C(CC#Cc1ccc2c(c1)[C@]1(C(=O)N2)[C@H](C(=O)N2CCN(c3ncccn3)CC2)[C@H]2C(=O)O[C@H](c3ccccc3)[C@H](c3ccccc3)N2[C@@H]1c1ccc(OCCO)cc1)C(=O)OC | 1.53 | 3.19 (inactive) | 2.13 (inactive) | 5.67 (inactive) | 2.76 | 0.54 (inactive) | 0.0008 | 1.3 | 1.02 | -0.0177 | 1.22 | 0.0224 | -0.0434 | -0.152 (inactive) | 1.17 | 0.994 | 0.68 | 1.39 | 0.612 | 0.0693 |
